The values below come from publication PMC12136788.

Where a chain is given by its changes, count along the chain named. Over roughly 24,000 sequences, “enrichment r” has its median near 0.99; the highest 2% begin near 3.7. Many of the other results were omitted from the sample, so the highest values are more common in it than they were.

T1: UNK ZnF1-3 (human, UniProt Q9C0B0 31-174)
T1 sequence: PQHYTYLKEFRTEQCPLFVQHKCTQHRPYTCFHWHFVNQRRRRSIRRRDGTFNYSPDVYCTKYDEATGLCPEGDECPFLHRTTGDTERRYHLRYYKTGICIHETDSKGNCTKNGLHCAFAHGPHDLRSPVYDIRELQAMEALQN

B1: chr6:83878822:83878823:+_ENSMUSG00000030016_ENSMUST00000032088|mus_hu|FALSE|FALSE (ssRNA)
RNA: GGGAGUUCUACAGUCCGACGAUCCUCCUCGAGGAUUAAACCUGGGUCUCGACAUGGCUAUUUUCAAGAAAGCCUGAUUUAAUAAAGUAUAAGGUGGUGUUGAACCAUGUGAGGCAACGGCAUUCAGCUGCUGAAGCGCCAACUCAACAGAGGAUUGAGCAUCA
B2: chr12:67691335:67691336:+_ENSG00000111530_ENST00000540319|hu_mus|motif|central (ssRNA)
RNA: GGGAGUUCUACAGUCCGACGAUCCAUGGAGUCAUUUUUGGACAACUCUGACAACAGAUGUUCAAUAAGGUCUACAAAAACGGUAUUUCCGCAGCUCAUAACUAGGUGGCCAAGAGCAAUAAUUGUUCUUUUCCUCACUGCAAGCAACAGAGGAUUGAGCAUCA
B3: chr15:75216061:75216062:-_ENSG00000178741_ENST00000564811|perfect_dup|motif|central (ssRNA)
RNA: GGGAGUUCUACAGUCCGACGAUCUUUGUCAAGGCCCAGUUCCUCCGGAGUGGAGAUUCCCAGUUCAUUUAAAGUUGGUCGGAGUUCCUGGAUGACAUAGGGGUAGAUUUCCUUAUGAGGUCCUGCUUUGUCCUUAACAACCUCCAACAGAGGAUUGAGCAUCA
B4: chr4:6323411:6323412:-_ENSMUSG00000028245_ENSMUST00000029910|mus_hu|FALSE|FALSE (ssRNA)
RNA: GGGAGUUCUACAGUCCGACGAUCAGAAAAAUAUUUUUAAUGUAGAAAAGAUGAAUAGCUGUAAUGAAAUACAAACCGUUCCUAUACACAGUAAACUUACUAAGAACUGCUAAUCCUUCUCCAGGUUCUUAGAAUCUGGGUACACAACAGAGGAUUGAGCAUCA
B5: 109710003_109710123_2987_3pUTR_ENSMUSG00000031924_ENSMUST00000034400|mouse|control|control (ssRNA)
RNA: GGGAGUUCUACAGUCCGACGAUCUUCUGCCUCCCAAGUGCUGGGAUUAAAGAUUUAAAAAAAAAAAAGCAUCCUUUUUAUAUAAUAUAAAAUGACAUUACAUUAUCAGUAGUUCAAAAGAAGCCCUGGGUAUUGACGGAUUUCCAACAGAGGAUUGAGCAUCA
B6: chr12:16048344:16048345:+_ENSG00000023734_ENST00000419869|hu_hu|hu_hu_hu_mus_True|8_18 (ssRNA)
RNA: GGGAGUUCUACAGUCCGACGAUCAGAUCGUCCAUAAGUAAUAACCAAAAUCUCUCCUUCAGGAAUAUACUCCAUGCUGCUAACAGACAUAUUAAAAUUCAGAGAUUUCACUUCUGUCAUAGUAGCAUGAUCCCAAAGCCGAACCAACAGAGGAUUGAGCAUCA
B7: chr12:42180722:42180723:-_ENSMUSG00000036295_ENSMUST00000043884|mus_hu|mus_mus_mus_hu_True|58_108 (ssRNA)
RNA: GGGAGUUCUACAGUCCGACGAUCCUGUAGGAGCAGAAUCUGUGUGUUAGCUGGCAAUCUGGCUGGGAAAGUUAAAAGCCCUAAAUCAUUACAAUCCACUGUAGAUGCUUCCAUAUAAAUGGAUCUGGGUGUAAACCAAGGCCUCAACAGAGGAUUGAGCAUCA
B8: chr7:125984895:125984896:+_ENSMUSG00000030982_ENSMUST00000106553|mus_mus|motif|central (ssRNA)
RNA: GGGAGUUCUACAGUCCGACGAUCGUAGAAGGCAAGAGCUUAAAACCAAUCUGUAUAAAAGUAAAAAUAACAAAAACUUCGGAAUUCCAGGAAGAGUUAAUGGCAGCCAAGCAGAUCUUCCAGGAUGUGGCACUGGGACUCCCGCAACAGAGGAUUGAGCAUCA
B9: chr12:16048344:16048345:+_ENSG00000023734_ENST00000419869|hu_hu|hu_hu_hu_mus_True|18_78 (ssRNA)
RNA: B6 RNA with U57C, A135G
B10: chr16:94690093:94690094:+_ENSMUSG00000040785_ENSMUST00000117648|mus_mus|FALSE|FALSE (ssRNA)
RNA: GGGAGUUCUACAGUCCGACGAUCUGGGACUCCUGUGAGCAGACAGCAUCUUCCCAGGGUAAAAAAAAAAAAUAGCCAAUACUAAUUUAAAAAGUAUUUUAUAAUUGAUUACCAAAAUGUAGAUUAAUUGAAUCAUAAGCACUUCAACAGAGGAUUGAGCAUCA
B11: chr16:94690093:94690094:+_ENSMUSG00000040785_ENSMUST00000117648|mus_mus|motif|central (ssRNA)
RNA: B10 RNA with U82G, A83G
B12: chrX:98838459:98838460:+_ENSMUSG00000034160_ENSMUST00000044475|mus_mus|FALSE|FALSE (ssRNA)
RNA: GGGAGUUCUACAGUCCGACGAUCUCCCAAAUUCGAAUAGGCUUCUGCUAGAAGGGGAUUCUGUUUAAUUGCCAAGGUGCUAAAAUGAGCAGAUCUGUCCAGCCUUCGACACUGGAAGUGUAUAGAUGAAAGUAAUAAAAGAACCAACAGAGGAUUGAGCAUCA
B13: 74654529_74654649_2250_CDS_ENSG00000113161_ENST00000287936|human|control|control (ssRNA)
RNA: GGGAGUUCUACAGUCCGACGAUCUCUGACAACCUUGGCUGGAAUGACAGCUUCACAAACAACAGAUUUUCCUCUUCCCUCUAUCCAAUUUAUAGCAGCAGGUUUCUUGUCAGUACAAUAGUUACCACUAACGGCUAGAAUCUGCAACAGAGGAUUGAGCAUCA
B14: chr22:19452774:19452775:-_ENSG00000070010_ENST00000399523|hu_hu|hu_hu_hu_mus_False|18_88 (ssRNA)
RNA: GGGAGUUCUACAGUCCGACGAUCCUUCUCAUUGUAGUUGAUAGCAAUCACAUCCCCAGUCGUCAGACAGGCGAAGUUUCUCAAUGCAUUUUCUAAUACCGCUUUAGGGUUGGUAAUGUCCAGGAAGUCUGGGCUCUGAGGCUGCAACAGAGGAUUGAGCAUCA

This experiment has as its target T1, UNK ZnF1-3. The experiment is described as follows: nsRBNS (natural sequence RNA bind-n-seq); RBNS binding buffer (assumed for nsRBNS): 25 mM Tris pH 7.5, 150 mM KCl, 3 mM MgCl2, 0.01% Triton X-100, 500 ug/ml BSA, 20 U/ml SUPERase-In, 4 C; UNK is unkempt and MSI1 is Musashi-1; names of the RNAs are library labels; protein concentration not given here; high values mean tight binding.
Consider B1, for which the binding signal amounted to 1.46 enrichment R.
B2: the binding signal worked out at 0.704 enrichment R.
B3 showed a binding signal of 0.656 enrichment R.
For B4 the value was 1.02 enrichment R; for B5, 2.62 enrichment R.
In turn, B6 registered a binding signal of 0.71 enrichment R.
Molecule B7 had a binding signal of 1.07 enrichment R.
For B8, the binding signal worked out at 3.93 enrichment R.
In the case of B9, the binding signal amounted to 0.91 enrichment R.
As for B10, the binding signal was determined as 7.05 enrichment R.
Turning to B11, the binding signal turned out to be 4.87 enrichment R.
For B12, the binding signal is 1.64 enrichment R.
The molecule B13 showed a binding signal of 1.16 enrichment R.
For the molecule B14, the binding signal stood at 0.83 enrichment R.
